According to PubChem BioAssay AID504339 (National Center for Advancing Translational Sciences (NCATS), 2011):
Out of some 390,000 compounds screened, about 17,000 (4.4%) were called active. Another 8% or so got no clear call; they are omitted. This is one part of a sample in which actives are shown more often than they occur. A number with no mark means an inactive call. Calls follow the shape of the dose curve; as a rule, active = well fitted inhibition curve with a large enough effect; inconclusive = small, poorly fitted or top-dose-only effect; inactive = no such curve, though single readings can be large or run the other way.

target: Lysine-specific demethylase 4A (Homo sapiens) (UniProt O75164); experiment: qHTS Assay for Inhibitors of JMJD2A-Tudor Domain; settings: AlphaScreen JMJD2A-Tudor / H3K4me3 peptide binding; series mostly up to 114 µM; activity change, negative = inhibition: at the top concentration; also: nearly all actives have a fitted effect of over 50% in size
% is scaled to controls: 0 for no effect and ±100 for the full control effect; potency is read from the fitted curve at half-maximal effect.

Sequence of Lysine-specific demethylase 4A (Homo sapiens) (O75164 whole entry, looked up, the tested form may be a part): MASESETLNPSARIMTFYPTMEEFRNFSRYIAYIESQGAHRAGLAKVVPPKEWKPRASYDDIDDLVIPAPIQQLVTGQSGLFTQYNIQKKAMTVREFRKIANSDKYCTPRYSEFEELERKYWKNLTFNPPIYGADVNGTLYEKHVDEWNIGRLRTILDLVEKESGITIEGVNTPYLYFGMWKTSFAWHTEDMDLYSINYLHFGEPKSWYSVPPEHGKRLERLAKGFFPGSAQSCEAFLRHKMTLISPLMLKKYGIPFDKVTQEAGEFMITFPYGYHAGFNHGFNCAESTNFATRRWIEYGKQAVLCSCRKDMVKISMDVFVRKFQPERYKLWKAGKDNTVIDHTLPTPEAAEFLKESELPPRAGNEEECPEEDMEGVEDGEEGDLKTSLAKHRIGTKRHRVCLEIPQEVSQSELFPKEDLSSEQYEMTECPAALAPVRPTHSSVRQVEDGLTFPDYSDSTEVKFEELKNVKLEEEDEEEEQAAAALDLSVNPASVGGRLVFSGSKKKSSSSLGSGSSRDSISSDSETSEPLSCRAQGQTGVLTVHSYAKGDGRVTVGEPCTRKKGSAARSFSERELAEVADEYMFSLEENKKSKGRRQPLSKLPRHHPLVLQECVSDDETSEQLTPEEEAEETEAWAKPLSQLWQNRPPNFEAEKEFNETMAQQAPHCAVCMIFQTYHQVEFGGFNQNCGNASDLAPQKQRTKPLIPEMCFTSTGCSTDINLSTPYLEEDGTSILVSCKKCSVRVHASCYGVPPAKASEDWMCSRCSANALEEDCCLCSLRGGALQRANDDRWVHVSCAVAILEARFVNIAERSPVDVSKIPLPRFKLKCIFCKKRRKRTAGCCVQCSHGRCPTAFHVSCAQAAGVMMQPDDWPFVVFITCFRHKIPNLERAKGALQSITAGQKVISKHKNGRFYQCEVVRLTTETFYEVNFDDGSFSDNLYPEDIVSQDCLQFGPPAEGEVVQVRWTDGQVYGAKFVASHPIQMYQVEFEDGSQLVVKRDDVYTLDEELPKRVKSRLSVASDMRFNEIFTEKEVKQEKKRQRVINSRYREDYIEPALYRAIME

**Q.** With `Cc1cccc(N2CCN(c3ccc(NC(=O)/C=C\C(=O)O)cc3)CC2)c1` as the compound, how does the “activity change, negative = inhibition” value read?
**A.** -14.3% [at 11.4 µM]

**Q.** `COc1ccc(CCNC2=C(Cl)C(=O)N(Cc3ccccc3)C2=O)cc1OC` was tested. Which “activity change, negative = inhibition” value did it give?
**A.** 56.2%

**Q.** How did the Potency turn out when `S=C(c1ccc(-c2ccccc2)o1)N1CCCCC1` was run?
**A.** 20 µM (active)

**Q.** Which “activity change, negative = inhibition” value does the source give for `COc1ccc(-c2nc(SCC(=O)N3CCCC3)n[nH]2)cc1` here?
**A.** -4.14%

**Q.** With `CN(Cc1ccccc1)C(=O)c1cn(C)c2ccc(S(=O)(=O)N(C)C3CCCCC3)cc2c1=O` as the compound, how does the “activity change, negative = inhibition” value read?
**A.** 1.67%

**Q.** `COc1ccc(NS(=O)(=O)c2cc3c4c(c2)CC(=O)N4CCC3)cc1Cl` was tested. Which “activity change, negative = inhibition” value did it give?
**A.** -14%

**Q.** How did the activity change, negative = inhibition turn out when `COc1ccc(C2C(C#N)=C(N)N(c3ncn[nH]3)C3=C2C(=O)CCC3)cc1` (stereo unspecified) was run?
**A.** -18% [at 11.4 µM]

**Q.** Which “activity change, negative = inhibition” value does the source give for `COc1ccc(CNC(=O)Cn2nnc(-c3ccccc3F)n2)cc1` here?
**A.** -11.6%

**Q.** With `COc1ccc(N2CCN(C(=O)C3CCN(C(=O)c4ccccc4Cl)CC3)CC2)cc1` as the compound, how does the “activity change, negative = inhibition” value read?
**A.** -15.7%

**Q.** With `CCOC(=O)c1c(C)[nH]c(CCC(=O)Nc2ccc(OC)c(OC)c2)c1C` as the compound, how does the “activity change, negative = inhibition” value read?
**A.** -27.9%

**Q.** Which “activity change, negative = inhibition” value does the source give for `COc1ccc(-c2nnc(-c3ccc4ccccc4c3)o2)cc1` here?
**A.** 0%

**Q.** For `CCCCN(CC)CCCNC(=O)c1nn(C)c2c1CSc1ccccc1-2`, which “activity change, negative = inhibition” value is on record?
**A.** 6.62%

**Q.** How did the Potency turn out when `S=c1[nH]nc(-c2cccs2)n1/N=C/c1cccs1` was run?
**A.** 10 µM (active)

**Q.** `COCCn1c(SCC(=O)Nc2nc(C)cs2)nnc1C(C)C` was tested. Which “activity change, negative = inhibition” value did it give?
**A.** -6.34%

**Q.** For `Cc1ccc(Cl)cc1N1CCN(C(=O)C2CCC(CNS(=O)(=O)c3cccs3)CC2)CC1` (stereo unspecified), which “activity change, negative = inhibition” value is on record?
**A.** -20.2%

**Q.** Which “activity change, negative = inhibition” value does the source give for `COc1ccc(Cl)cc1NC(=O)c1sc2nc3c(cc2c1N)CN(C)CC3` here?
**A.** -8.42%

**Q.** Which “activity change, negative = inhibition” value does the source give for `Cc1cccc(C)c1NC(=O)CCCSc1nnc(-c2ccco2)n1-c1ccccc1` here?
**A.** -27.9%

**Q.** `COc1cc(Nc2nc(-c3ccc(OC)c(OC)c3)nc3ccccc23)cc(OC)c1` was tested. Which “activity change, negative = inhibition” value did it give?
**A.** -30.4%

**Q.** With `COc1ccc(-c2cc(C(=O)NC(C(=O)O)C(C)C)c(C)o2)cc1OC` (stereo unspecified) as the compound, how does the “activity change, negative = inhibition” value read?
**A.** -11.8%

**Q.** How did the “activity change, negative = inhibition” value turn out when `CCNC(=O)Cn1nc(C)n2c(cc3c(OC)cccc32)c1=O` was run?
**A.** -14.2%

**Q.** `CCN(c1ccc(NC(=O)COC(=O)CCc2nc3ccccc3n2-c2ccccc2)cc1)C(C)C` was tested. Which Potency did it give?
**A.** 11.2 µM (active)

**Q.** With `Cc1ccc(CCNC(=O)c2ccc3c(c2)N(Cc2cc(C)ccc2C)C(=O)c2ccccc2S3=O)cc1` (stereo unspecified) as the compound, how does the “activity change, negative = inhibition” value read?
**A.** -18.9%

**Q.** Which “activity change, negative = inhibition” value does the source give for `CCOc1ccc(CCNC(=O)c2cc3c(=O)n(C)c4ccccc4c3n2C)cc1` here?
**A.** -18.5%

**Q.** For `Clc1ccccc1CSc1nnc(-c2ccco2)c(-c2ccco2)n1`, which Potency is on record?
**A.** 22.4 µM (active)

**Q.** Which “activity change, negative = inhibition” value does the source give for `COc1ccc2nc(N3CCN(C(=O)c4ccc([N+](=O)[O-])o4)CC3)sc2c1` here?
**A.** -22.6%

**Q.** Which “activity change, negative = inhibition” value does the source give for `COc1ccc(C(=O)COC(=O)c2ccc3ccccc3n2)cc1` here?
**A.** 0.744%

**Q.** How did the “activity change, negative = inhibition” value turn out when `CSc1ccccc1-c1nnc(NC(=O)c2ccc3c(c2)OCCO3)o1` was run?
**A.** -12%

**Q.** Which “activity change, negative = inhibition” value does the source give for `Cc1ccc2oc(C(=O)Nc3ccc(S(=O)(=O)N4CCCCCC4)cc3)cc(=O)c2c1` here?
**A.** -14.2%

**Q.** For `CCC(=O)N1CCc2cc(Br)cc(S(=O)(=O)Nc3ccc(C)cc3C)c21`, which “activity change, negative = inhibition” value is on record?
**A.** -6.73%

**Q.** With `CCc1ccc(Nc2n[n+](-c3ccccc3)c(-c3cccc(Cl)c3Cl)s2)cc1` as the compound, how does the Potency read?
**A.** 56.2 µM (active)

**Q.** `O=C(NCc1ccccc1Cl)c1cccn1-c1nnc(N2CCCCC2)s1` was tested. Which “activity change, negative = inhibition” value did it give?
**A.** -28.2%

**Q.** `CC(C)OP(=O)(OC(C)C)C(Nc1ccccc1)c1cccc([N+](=O)[O-])c1` (stereo unspecified) was tested. Which “activity change, negative = inhibition” value did it give?
**A.** -30.1%

**Q.** For `O=C(O)/C=C/C(=O)NNc1ccc([N+](=O)[O-])cc1`, which Potency is on record?
**A.** 31.6 µM (active)

**Q.** For `COc1ccc(NC(=O)c2cnc(Nc3ccc(C)c(Cl)c3)c3ccccc23)cc1OC`, which “activity change, negative = inhibition” value is on record?
**A.** 3.07%

**Q.** For `CC(=O)N1CCc2c(sc(NC(=O)CCS(=O)(=O)c3ccccc3)c2C#N)C1`, which “activity change, negative = inhibition” value is on record?
**A.** -9.72%

**Q.** `CCn1c(SCc2cccc(C(=O)O)c2)nnc1-c1ccc(Cl)cc1` was tested. Which “activity change, negative = inhibition” value did it give?
**A.** -10.2%

**Q.** `COc1ccc2c(C)c(CCC(=O)NCc3ccc(OC)c(OC)c3)c(=O)oc2c1` was tested. Which “activity change, negative = inhibition” value did it give?
**A.** -14.2%

**Q.** With `ON=C1/C(=N\O)CC2(C/C1=N/O)OCCO2` as the compound, how does the Potency read?
**A.** 28.2 µM (active)

**Q.** Which Potency does the source give for `Cc1onc(-c2ccccc2Cl)c1C(=O)N(Cc1ccc(N(C)C)cc1)C(C)C` here?
**A.** 39.8 µM (active)

**Q.** How did the Potency turn out when `Cc1ccc(Nc2ccc3cc(S(=O)(=O)N4CCCCC4)ccc3n2)cc1F` was run?
**A.** inactive

**Q.** `C[N+]1(CCNC(=O)/C=N/O)CCCCC1` was tested. Which Potency did it give?
**A.** 50.1 µM (active)

**Q.** For `CCc1ccc(CN(Cc2ccco2)C(=O)c2ccccc2Cl)cc1`, which “activity change, negative = inhibition” value is on record?
**A.** -2.2%

**Q.** For `O=C(NCCCc1ccccc1)c1ccc2c(c1)sc1nc(-c3ccc(F)cc3)cn12`, which “activity change, negative = inhibition” value is on record?
**A.** -15.5%

**Q.** With `CC(=O)c1ccccc1NC(=O)C1CC(=O)N(c2ccc3c(c2)OCCO3)C1` (stereo unspecified) as the compound, how does the “activity change, negative = inhibition” value read?
**A.** -18.8%

**Q.** With `COc1ccc(-n2c(=O)c3sc4ccccc4c3n(CC(=O)Nc3cccc(C)c3)c2=O)cc1` as the compound, how does the “activity change, negative = inhibition” value read?
**A.** -7.95%

**Q.** Which “activity change, negative = inhibition” value does the source give for `COc1cccc(C(=O)NCC(=O)OCc2cc(=O)n3ccsc3n2)c1` here?
**A.** -9.67%

**Q.** `Cc1cccc(N2CCN(c3ccc(C(=O)O)cc3NC(=O)c3ccccc3F)CC2C)c1` (stereo unspecified) was tested. Which Potency did it give?
**A.** 56.2 µM (active)

**Q.** With `CCOC(=O)N1CCc2c(sc3c2c(=O)n(-c2ccc(CC)cc2)c(=O)n3C)C1` as the compound, how does the “activity change, negative = inhibition” value read?
**A.** -3.31%

**Q.** For `Cc1ccc(Cl)cc1N(C)C(=O)C1CCCN(c2ncnc3onc(-c4ccc(F)cc4)c23)C1` (stereo unspecified), which “activity change, negative = inhibition” value is on record?
**A.** -19.4%

**Q.** How did the “activity change, negative = inhibition” value turn out when `COc1ccccc1CNC(=O)CCn1c(=O)c2ccccc2n(CC(=O)Nc2cccc(Cl)c2)c1=O` was run?
**A.** -7.17%

**Q.** How did the “activity change, negative = inhibition” value turn out when `O=C(CS(=O)(=O)c1cccc2nsnc12)N1CCN(c2cccc(Cl)c2)CC1` was run?
**A.** -21.6%

**Q.** How did the Potency turn out when `CCc1ccccc1N(CC(=O)NCC1CCCO1)C(=O)CCC(=O)Nc1nccs1` (stereo unspecified) was run?
**A.** 25.1 µM (active)

**Q.** How did the “activity change, negative = inhibition” value turn out when `Cc1cccc(C)c1Nc1c(-c2ccccc2O)nc2ncccn12` was run?
**A.** -30.7%

**Q.** How did the “activity change, negative = inhibition” value turn out when `O=C(CCC1CCCN(C(=O)c2ccc(F)c(F)c2)C1)N1CCN(c2ccccn2)CC1` (stereo unspecified) was run?
**A.** -7.35%

**Q.** Which “activity change, negative = inhibition” value does the source give for `O=C(NCc1ccc2c(c1)CCN2C(=O)c1ccccc1)c1ccccc1` here?
**A.** -5%

**Q.** With `CCOC(=O)c1ccc(NC(=O)CS(=O)(=O)c2cn(CC)c3ccccc23)cc1` as the compound, how does the Potency read?
**A.** 79.4 µM (active)

**Q.** How did the “activity change, negative = inhibition” value turn out when `Cc1ccccc1CNC(=O)CCCn1nc(C)c2sc3ccccc3c2c1=O` was run?
**A.** -6.62%

**Q.** Which “activity change, negative = inhibition” value does the source give for `CCC(Sc1nnc(-c2ccc(OC)cc2)c(-c2ccc(OC)cc2)n1)C(=O)NC1CCCCC1` (stereo unspecified) here?
**A.** -3.98%

**Q.** How did the “activity change, negative = inhibition” value turn out when `COC(=O)c1nc(NC(=O)c2ccccc2)n[nH]1` was run?
**A.** -6.77%

**Q.** With `Brc1cccc(-c2nnn3c2nc(NC2CCCCC2)c2ccccc23)c1` as the compound, how does the “activity change, negative = inhibition” value read?
**A.** 21.2%

**Q.** How did the “activity change, negative = inhibition” value turn out when `Cc1cccc(C(=O)Nc2ccc(S(=O)(=O)N3CCCCC3c3cccnc3)cc2)c1` (stereo unspecified) was run?
**A.** -14.2%
